Screening results (PubChem BioAssay)
IP6K1 inhibitor = IP6K1 kinase inhibition. Q92551. 0.81% of 140,000 active. activity change, % (series mostly up to about 58 µM). IP6K1 kinase, ADP-Glo luminescence, 2 h; stronger effect = lower value; in the data active = activity change below about -25%
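ADP-Glo luminescence measures ADP made by human IP6K1 during a 2 h RT reaction with ATP/IP6 (mix at 1.3 mM/130 uM); top library doses 57.5 and 19.1 uM final.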
HEK293 viab = cell viability loss counter-screen; HEK-293-SNCA-luc viability, GF-AFC fluorescence, 24 h; Potency, µM (highest dose often 57.1 µM), most hits filed as cytotoxic; AID 1671193; 0.12% of 150,000 active; note: nearly all actives have a fitted effect of over 30% in size
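HEK-293-SNCA-luc cells (1500/well) plated 24 h, then exposed 24 h to a dilution series; GF-AFC added 30 min at 37C, fluorescence 405/540 nm; normalised to medium-only and DMSO wells, Hill fit.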
KDM5B inh = KDM5B demethylase inhibition; KDM5B demethylase, FDH-coupled NADH fluorescence (FDH is formaldehyde dehydrogenase); 2.6% of 220,000 active; Potency, µM (doses to about 57.7 µM), most hits filed as inhibitors; Q9UGL1; note: nearly all actives have a fitted effect of over 70% in size
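Coupled FDH/NAD⁺ fluorescence readout. KDM5BΔAP 200 nM final; compound titration, 10 min RT preincubation; substrate mix 12.5 µM H3K4me3, 25 µM 2-OG, 50 µM Fe(II), 100 µM ascorbate, 0.25 mM NAD⁺, 0.25 U/mL FDH; ΔRFU over 30 min.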
SNCA expr inhib = SNCA gene expression inhibition; HEK-293 SNCA-luciferase knock-in, luminescence, 24 h; Potency, µM (top dose mostly 57.2 µM), most hits filed as inhibitors; 0.17% of 140,000 active; AID 1671194; note: nearly all actives have a fitted effect of over 45% in size
Numbers stand for hits; – = inactive; ? = inconclusive; · = no result shown; [ ] = remark or other dose. Compounds with a hit are over-represented: about 3% of the library has one in this group of screens. Unless noted, calls come from the whole dose curve; as a rule, active = well fitted curve in the direction sought with a large enough effect; inconclusive = small, poorly fitted or top-dose-only effect, or another doubt; inactive = no such curve, though single readings can be large; an effect the other way counts as inactive or inconclusive.

SMILES	IP6K1 inhibitor	HEK293 viab	KDM5B inh	SNCA expr inhib
Cc1cc(F)cc(CN2CCc3nc(C(=O)Nc4ccccc4)oc3CC2)c1	–	–	28.2µM	–
Cc1cc(=O)[nH]c(CCNc2nc(-c3ccncc3)nc3c2c(C)nn3C)n1	–	–	20µM	–
COCCCNC(=O)CCc1cc2ccccc2[nH]c1=O	–	–	?	–
O=C(NCCN1CCCC1)c1cc2cn(C3CC3)cc2s1	–	–	10µM	–
CCn1ccc(C(=O)N2c3ccccc3CC2c2nc(C(C)C)no2)n1 (stereo unspecified)	–	–	25.1µM	–
O=C(NCc1cccc(C(F)(F)F)c1)C1CCN(Cc2ccccc2-c2ccccc2F)CC1	–	·	·	·
O=C(NCc1ccccc1)c1nc(S(=O)(=O)Cc2ccccc2)ncc1Cl	–	?	?	?
Cn1ccnc1-c1ccc(N2CCC(CO)(CCOc3ccccc3)CC2)nn1	–	–	28.2µM	–
COc1ccc(C(=O)NCc2nnc3c(-c4nc(C(C)C)no4)cccn23)cc1F	–	–	31.6µM	–
Cc1ccc(C#N)c(NCc2cccnc2Oc2cccc(C(F)(F)F)c2)n1	–	–	25µM	–
CCCC(C)N1CC2(CCN(C(=O)c3cnn4ccccc34)CC2)OC1=O (stereo unspecified)	–	–	28µM	–
CN1CCC(NC(=O)Cc2c[nH]c3ncc(-c4ccccc4)cc23)CC1	–	–	35.5µM	–
COc1ccc(S(=O)(=O)N2CCc3nc4cc[nH]n4c(=O)c3C2)cc1Cl	–	–	25µM	–
COC(=O)[C@@H]1Cc2c([nH]c3ccccc23)[C@H]2C[C@H](NCCNC(C)=O)C[C@@H](c3ccccc3)N21	–	–	28µM	–
O=C(NC1CCN(Cc2cccc(-c3ccc(F)c(F)c3)c2)CC1)c1ccc(F)cc1	–	–	·	–
COCC(=O)NC1CCN(Cc2ccc(-c3ccccc3OC)cc2)C1 (stereo unspecified)	–	·	·	·
O=C(c1ccc2nccn2c1)N1CCC(Cc2ccccc2)CC1	–	–	·	–
Cc1ccc(-c2csc3ncnc(Sc4nnc(CN5CCCC5)o4)c23)cc1	·	·	–	·
c1cnc2nc(-c3ccncc3)[nH]c2c1	–	–	32µM	–
COc1ccc(S(=O)(=O)NCCNc2ncnc3c2c(C)nn3C)cc1	–	–	–	–
COc1ccc2c(c1)c(CN1CCc3nn(C)c(=O)n3CC1)cn2C	–	?	32µM	?
CC(=O)N1CCC(Nc2cc(-c3ccc(Cl)cc3)nc3c(C)noc23)CC1	–	–	–	–
COc1ccc(C(=O)NC2CCCN(c3ccnc4ccnn34)C2)cc1 (stereo unspecified)	–	?	·	–
Cc1cc(C)cc(-c2ccc(CN3CCCC(NC(=O)c4cccnc4)C3)cc2)c1 (stereo unspecified)	–	–	·	–
c1ccc(CN2CCCCC2c2nc(CCOCC3CCCC3)no2)nc1 (stereo unspecified)	–	–[12.5 µM]	?	22.4µM
SMILES	IP6K1 inhibitor	HEK293 viab	KDM5B inh	SNCA expr inhib
O=C(c1cnc2c(O)cccn2c1=O)N1CCC2(CC1)OCCCC2O (stereo unspecified)	–	?	32µM	–
C/C=C(/C)C(=O)O[C@H]1[C@H](OC(=O)/C(C)=C\C)[C@@]23C(CC1(C)C)[C@]1(CCC4[C@@]5(C)CC[C@H](O[C@@H]6O[C@H](C(=O)O)[C@@H](O)[C@H](O[C@@H]7O[C@H](CO)[C@H](O)[C@H](O)[C@H]7O[C@@H]7O[C@@H](C)[C@H](O)[C@@H](O)[C@H]7O[C@@H]7OC[C@@H](O)[C@H](O)[C@H]7O)[C@H]6O[C@@H]6O[C@H](CO)[C@H](O)[C@H](O)[C@H]6O)C(C)(C)C5CC[C@@]4(C)[C@]1(C)C[C@H]2O)O[C@H]3O (stereo partly specified)	–	3.6µM	·	·
Cc1cccc(CN2CCN(Cc3nc(-c4cccs4)oc3C)CC2CCO)n1 (stereo unspecified)	–	–	25µM	–
CC1=C(CO)C(=O)O[C@@H]([C@@H](C)[C@H]2CC[C@H]3[C@@H]4C[C@H]5O[C@]56[C@@H](O)C=CC(=O)[C@]6(C)[C@H]4CC[C@]23C)C1	–	10µM	·	·
CS(=O)(=O)CC[C@H](NC(=O)C1=C[C@@H](NC(=O)CCN)[C@@H](O)[C@H](O)C1)C(N)=O	–	–	40µM	–
O=C(NCC(F)(F)F)C1CCCN(c2nc3ncccc3o2)C1 (stereo unspecified)	–	–	22µM	–
COCCNC(=O)c1ccc2nnc(Cc3ccco3)n2c1	–	–	·	–
Cc1nn2c(c1-c1ccccc1-c1ccccc1)N(Cc1ccc(C(=O)O)s1)CCC2	–	–	–	–
Cc1nn(-c2ccccc2)c2c1C(C)N(CC1CN(Cc3ccc(C(F)(F)F)cc3)C1)C2=O (stereo unspecified)	–	·	·	·
COc1cccc([S+](=O)([O-])N2CCCC3(COc4ccccc4C(=O)N3)C2)c1 (stereo unspecified)	–	–	25.1µM	–
O=C(NCc1ccccc1)c1nc2sccn2c1-c1ccc(C(F)(F)F)cc1	–	–	·	?
COc1ccc(-c2ccc3c(c2)C(=O)N2CCN(C(=O)COc4ccccc4)C[C@@H]2C(=O)N3)cc1	–	–	28.2µM	–
Cc1cc(C)n(-c2cccc(CN3CCN(C4CCNC4)CC3)c2)n1 (stereo unspecified)	–	–	?	–
COc1ccc2[nH]c3c(c2c1)CCNC31CCN(Cc2scnc2C)CC1	–	–[12.5 µM]	?	–
CC(C)COC(=O)N1C[C@@H](CO)[C@@H]2Oc3c(F)cccc3[C@@H]21	–	·	·	·
Cc1ccc(-c2nccc3c(=O)cc(N4CCN(C)CC4)oc23)cc1	–	–	39.8µM	–
COCc1noc(CCNc2cc(C)nc(-c3ccccc3O)n2)n1	–	–	22µM	–
NC(=O)N1CCC(CC(=O)N2CCC([C@H]3c4ncc(Br)cc4CCc4cc(Cl)cc(Br)c43)CC2)CC1	·	–	·	?
Cn1ncc2c(C(=O)NCc3ccc(F)cc3)cc(C(C)(C)C)nc21	–	–[12.5 µM]	45µM	–
CN(C)c1cccc(C(=O)NC2CCN(c3cc(-c4ccccc4)[nH]n3)C2)c1 (stereo unspecified)	–	–	25µM	–
CN(C)C[C@@H]1CN(c2ncccn2)C[C@H]1NC(=O)c1ccc(C#N)cc1	–	–	?	–
CN(C(=O)[C@@H]1CCCN1c1ccnc2ccnn12)c1ccccc1	–	·	·	·
Fc1ccc(C2Cn3cnc(-c4nc(-c5ccc6c(c5)OCO6)no4)c3CO2)cc1 (stereo unspecified)	–	–	–	–
NC1CC(c2nnc(COc3ccc4c(c3)CCNCC4)n2C2CC2)C1 (stereo unspecified)	–	–	?	–
COc1cccc2c1CCN=C2C[C@H]1CN(C(=O)C2CCC2)CC[C@H]1CC(=O)O	–	–	35.5µM	–
SMILES	IP6K1 inhibitor	HEK293 viab	KDM5B inh	SNCA expr inhib
CN1CCc2[nH]cnc2C12CCN(C(=O)c1cccc(-n3cccn3)c1)CC2	–	–	–	–
O=C(Cc1cccc(Cl)c1)N1CCN(c2ccc3nnc(-c4ccccc4)n3n2)CC1	–	·	·	·
O=C(Nc1ccccc1F)NC1CCN(Cc2cccc(-c3ccc(F)c(F)c3)c2)CC1	–	·	·	·
CC(=O)NC1(C)CCN(Cc2cccc(-c3ccc(N4CCOCC4)cc3)c2)C1 (stereo unspecified)	–	–	32µM	–
COc1cccc(-c2ccc(CN3CCCC(N[S+](=O)([O-])c4cccs4)C3)cc2)c1 (stereo unspecified)	–	–	·	–
O=S(=O)(N[C@H]1CO[C@H]2[C@@H]1OC[C@@H]2n1nnnc1Oc1ccc(-n2cncn2)cc1)c1cccs1	–	–	17.8µM	–
